This is a sample that favours compounds with a hit; in the whole collection about 2.2% have one here.
APP 5UTR inh: APP translation inhibition | SH-SY5Y APP 5'UTR-luciferase reporter, luminescence | inhibition, % at 2 µM | 0.82% of 190,000 active;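 active means inhibition above a set limit, derived from the sample mean plus 3 SD, cut at about 45% in these data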
BaF3 tox: reduces parental Ba/F3 cell viability, JAK2V617F counter-screen; 1.1% of 220,000 active; inhibition, % at 5.6 µM; CellTiter-Glo ATP luminescence;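 active means inhibition above a per-campaign cutoff, the mean inhibition of all tested compounds plus 3 SD, cut at about 27% in these data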;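 further: 0% = DMSO wells and 100% = JAK Inhibitor I control wells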
aSyn 5UTR inh: MLPCN primary screen, SNCA 5' untranslated region | alpha-synuclein 5'UTR reporter, inhibitor activity | inhibition, % (tested at 7.5 µM) | 0.82% of 300,000 active | AID 1813; in the data active means inhibition above about 60%;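 further: H4 neuroglioblastoma cells stably carrying SNCA 5'UTR luciferase fusion; 0% = DMSO wells and 100% = positive control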
KLF5 inh: kruppel-like factor 5 inhibition; DLD-1 KLF5 promoter-luciferase reporter, luminescence; inhibition, % at 5 µM; 0.23% of 290,000 active; AID 1700;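 active means inhibition above a per-plate limit of that plate's mean compound inhibition plus 3 SD, cut at about 60% in these data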;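 further: 0% = DMSO wells and 100% = LY294002 at 200 µM; higher means less KLF5 promoter-driven luciferase light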
Ba/F3 V617F tox: reduce viability of Ba/F3 cells dependent on JAK2V617F; Ba/F3 EpoR-JAK2V617F viability, ATP luminescence; inhibition, % at 5.6 µM; 1.1% of 220,000 active; AID 1446;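 active means inhibition above the campaign mean plus 3 SD over all tested compounds, cut at about 24% in these data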;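 further: cytokine-independent growth of Ba/F3 cells driven by EpoR plus mutant JAK2; 0% = DMSO-treated cells and 100% = JAK inhibitor I control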
IEC-6 tox: kills IEC-6 intestinal cells in KLF5 counter-screen. IEC-6 cytotoxicity, luminescence viability. inhibition, % at 5 µM. 0.78% of 290,000 active. AID 1825; in the data active means inhibition above about 22%;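 further: 0% = plate median of test compound wells and 100% = cytotoxic reference compound wells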
* hit, by the source's call; ? = inconclusive; · = no result shown.

SMILES | APP 5UTR inh | BaF3 tox | aSyn 5UTR inh | KLF5 inh | Ba/F3 V617F tox | IEC-6 tox
COc1cc2nc(N3CCN(c4cc(C)ccc4C)CC3)nc(N)c2cc1OC | · | · | 95* | -38 | · | 10
CC(=O)c1cn(CC(=O)Nc2c(C)cccc2C)c2ccccc12 | 13 | 43* | 8 | 3 | 33* | 6
Cc1cc(C)cc(NC(=O)c2ccc(N3C(=O)C4CCCCC4C3=O)cc2)c1 (stereo not given) | · | · | 10 | -20 | · | 0
COCCn1c(C)cc(C(=O)CSc2nnc(C)s2)c1C | -22 | 3 | 100* | 4 | -3 | 2
O=C(N/N=C/c1cccnc1)c1ccc(NC(=O)C(c2ccccc2)c2ccccc2)cc1 | 70* | 2 | 111* | -23 | 2 | -5
COc1nc(Nc2nc3ccccc3c(=O)[nH]2)nc2ccc(C)cc12 | · | -3 | 90* | -25 | -1 | -7
CCOC(=O)N1CCN(c2nc3ccccn3c(=O)c2C=O)CC1 | · | · | -23 | 12 | · | -2
OCCN1CCN(C(c2cccs2)c2ccc3cccnc3c2O)CC1 (stereo not given) | 18 | 86* | · | 83* | 100* | 50*
COc1cc2c(cc1NC(=O)c1cccc([N+](=O)[O-])c1)oc1ccccc12 | -6 | -1 | 81* | -43 | 0 | -3
CC(=O)c1c(C)[nH]c(C(=O)COc2cc(C)ccc2C(C)C)c1C | 4 | 40* | 23 | -11 | 45* | 17
CNC(=O)COC(=O)c1ccc(Cl)c(S(N)(=O)=O)c1 | · | 1 | -17 | 3 | 2 | -4
COc1cccc(C(=O)NCC(c2ccc3c(c2)OCO3)N2CCN(c3ccc(F)cc3)CC2)c1 (stereo not given) | · | · | 4 | · | · | ·
CC(C)(C)NC(=O)C(=O)NCc1ccccn1 | -8 | 2 | -27 | -18 | -1 | -2
c1ccc(-c2noc(-c3cccnc3)n2)nc1 | -75 | 9 | -48 | -112 | 3 | 7
O=C1/C(=C/c2ccncc2)CCC/C1=C\c1ccncc1 | 82* | -14 | -101 | 38 | 22 | 17
O=C(NC(c1ccc(Cl)cc1)c1cc(Cl)c2cccnc2c1O)c1cccnc1 (stereo not given) | 79* | 9 | 98* | -14 | 4 | 5
CC(=O)c1ccccc1OCCOCCOCCOc1ccccc1C(C)=O | -15 | -2 | 67* | -13 | -5 | -9
COc1ccc(NC2=CC(=O)CC(c3ccccc3)C2)c(OC)c1 (stereo not given) | 4 | 43* | 12 | 38 | 39* | 17
CCN(CC)S(=O)(=O)c1ccc(N2CCOCC2)c(NC(=O)c2cccc3ccccc23)c1 | -5 | 2 | 1 | -6 | -1 | 0
CC1CCN(S(=O)(=O)c2ccc(NC(=O)c3ccncc3)cc2)CC1 | · | · | -1 | -37 | · | 3
C(#Cc1ccccc1)C[N+]1(CC#Cc2cccc3ccccc23)CCOCC1 | -1 | 50* | · | -7 | 56* | -4
O=C1/C(=C\c2ccncc2)CCc2ccccc21 | · | · | -5 | · | · | ·
COc1ccc(N2CCN(Cc3cc(=O)oc4cc(-c5ccccc5)c(O)cc34)CC2)cc1 | 31 | 6 | 73* | 2 | 1 | -2
Clc1ccc(Cn2c(/C=C/c3ccco3)nc3ccccc32)cc1 | -10 | 27* | -13 | -13 | -2 | 4
O=[N+]([O-])c1cc(-c2ncccn2)c([N+](=O)[O-])s1 | 76* | 2 | -20 | 2 | 4 | 5
SMILES | APP 5UTR inh | BaF3 tox | aSyn 5UTR inh | KLF5 inh | Ba/F3 V617F tox | IEC-6 tox
COc1ccc(-c2nc3ccccc3n2Cc2ccc(C)cc2)cc1 | -5 | 6 | -47 | -18 | 2 | 7
C=CCOC(=O)/C(=C/c1cccc2ccccc12)NC(=O)c1ccccc1 | -29 | 4 | -258 | -57 | -1 | -5
Cc1ccc(-c2nc(-c3ccccc3)no2)cc1 | -132 | 4 | ? | -117 | 1 | -1
Cc1cccc(NC(=S)/N=C(\N)Nc2nc(C)c3ccc(C)cc3n2)c1 | -24 | 39* | -15 | -111 | 34* | 5
CCOC(=O)C(C)NC(=O)Cn1ncc2c(=O)oc3ccc(C)cc3c21 (stereo not given) | · | -3 | 8 | -10 | 1 | 6
O=C(/C=C\Nc1ccc2c(c1)OCO2)c1ccccn1 | -120 | 2 | 118* | -1 | -1 | -7
